Among all 360,000 compounds or so, about 3,100 (0.86%) were called active. Only a selection was taken, and actives are over-represented in it overall. Values without a mark were called inactive.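 Rule for the calls: active = inhibition or corrected inhibition above about 18%, plus a signal ratio from 0.5 to 1.5 (limit read from the data, passing the limit was not always enough); inactive = the rest.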
target: Neuropilin-1 (Homo sapiens) (UniProt O14786); assay: modulators of CendR peptide binding to NRP-1, primary screen, biochemical, fluorescence polarization, uHTS (AID 602438); conditions: FAM-RPARPAR peptide binding to NRP-1, fluorescence polarization; at 25 µM; hits give high values
Sequence (O14786 whole entry, looked up): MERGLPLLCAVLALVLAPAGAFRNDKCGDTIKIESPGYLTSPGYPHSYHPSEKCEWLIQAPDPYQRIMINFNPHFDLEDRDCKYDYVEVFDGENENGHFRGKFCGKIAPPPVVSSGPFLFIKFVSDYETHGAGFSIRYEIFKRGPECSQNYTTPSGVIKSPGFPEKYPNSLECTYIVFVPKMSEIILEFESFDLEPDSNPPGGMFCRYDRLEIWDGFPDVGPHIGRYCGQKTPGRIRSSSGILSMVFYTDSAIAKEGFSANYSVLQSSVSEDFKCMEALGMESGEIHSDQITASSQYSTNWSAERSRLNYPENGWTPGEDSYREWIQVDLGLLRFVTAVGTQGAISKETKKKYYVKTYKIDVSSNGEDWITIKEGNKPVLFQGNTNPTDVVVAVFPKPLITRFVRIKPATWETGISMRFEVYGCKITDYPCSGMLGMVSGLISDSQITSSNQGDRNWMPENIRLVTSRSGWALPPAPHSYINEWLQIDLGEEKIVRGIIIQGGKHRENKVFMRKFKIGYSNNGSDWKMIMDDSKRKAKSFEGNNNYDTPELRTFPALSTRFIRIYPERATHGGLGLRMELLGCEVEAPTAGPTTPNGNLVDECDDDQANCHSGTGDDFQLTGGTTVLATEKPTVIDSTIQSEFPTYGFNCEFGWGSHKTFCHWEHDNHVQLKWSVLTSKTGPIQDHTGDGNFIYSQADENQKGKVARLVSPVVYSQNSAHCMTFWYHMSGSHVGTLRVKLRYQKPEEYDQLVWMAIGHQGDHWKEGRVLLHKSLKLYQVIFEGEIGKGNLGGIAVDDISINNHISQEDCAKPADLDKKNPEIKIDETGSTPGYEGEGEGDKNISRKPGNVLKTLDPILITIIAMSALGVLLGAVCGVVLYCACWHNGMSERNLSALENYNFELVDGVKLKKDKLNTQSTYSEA

| Structure (SMILES) | inhibition |
| --- | --- |
| COC(=O)C1=C(c2cccc(OCc3ccccc3)c2)C[C@@H]2CC[C@H]1N2C(=O)NNCc1ccccc1 | 8.8% |
| NCCc1c[nH]c2ccc(O)cc12 | 10.4% |
| COC(=O)C1=C(c2ccc(C(C)=O)cc2)C[C@@H]2CC[C@H]1N2C(=O)NCCNC(C)=O | 34.8% (active) |
| COc1ccccc1C1=NCc2nnc(CSC)n2-c2ccc(Cl)cc21 | 10.2% |
| COC(=O)C1=C(c2ccc3ccccc3c2)C[C@@H]2CC[C@H]1N2C(=O)NCCO | -3.3% |
| CN1CCN(C(=O)COc2ccc(C(C)(C)C)cc2Br)CC1 | 10% |
| COC(=O)C1=C(c2cc3ccccc3s2)C[C@@H]2CC[C@H]1N2C(=O)NCCO | -10.5% |
| CN(C)P(=S)(Nc1ccccc1)C(Cl)(Cl)Cl (stereo not given) | 7.8% |
| O=c1[nH]c2ccccc2n1C1CCN(C(c2ccnc3ccccc23)c2nnnn2Cc2ccccc2)CC1 (stereo not given) | 6.4% |
| O=c1[nH]c2ccccc2n1C1CCN(C(c2ccccc2)c2nnnn2Cc2ccccc2)CC1 (stereo not given) | 11.2% |
| CCOC(=O)[C@]12Cc3ccccc3[C@H]1N(C1CCCCC1)C(=O)c1cc(OC)ccc12 | 2.7% |
| CCN1c2nc3c(C)cccn3c(=O)c2CC2(C(=O)N(C)C(=O)N(C)C2=O)C1C (stereo not given) | 10.7% |
| COC(=O)[C@@H]1C(OC(=O)c2ccccc2)CC2CCC1N2C (stereo not given in full) | -1.6% |
| Cc1ccc(S(=O)(=O)N(C)c2ccc(C(=O)NCC3(N(C)C)CCCCC3)cc2)cc1 | -2% |
| CC(=O)c1c(O)n(C2CCCCCC2)c(=O)[nH]c1=O | -12.9% |
| CCCCCCN=C(CC)c1c(O)n(CCCC)c(=O)[nH]c1=O | -5.7% |
| CC(C)c1ccc(OCC(=O)N2CCCN(C)CC2)cc1 | 28.1% (active) |
| CCC(C)(O)C(=O)OC1C(=O)OC2CC3C(C)=CC(=O)C(O)C3(C)C3C4(O)OCC23C1C(C)C4O (stereo not given) | 9.9% |
| Cc1ccc(OC(=O)N(C)C[C@@H]2OCc3cnnn3CCCC(=O)N([C@H](C)CO)C[C@@H]2C)cc1 | 9.5% |
| COC(=O)C1=C(c2ccccc2)C[C@@H]2CC[C@H]1N2C(=O)NCc1ccco1 | -16.6% |
| Cc1ccc(Cn2nnnc2CN2CCC(n3nnc4ccccc43)CC2)cc1 | 25.7% (active) |
| CC(C)c1ccc(OCC(=O)N2CCN(C)CC2)c(Br)c1 | 13.4% |
| CCCCCn1c(=O)c(C(=O)Nc2c(C)n(C)n(-c3ccccc3)c2=O)c(O)c2ccccc21 | 3.5% |
| CCC(=NCCc1ccccc1)c1c(O)n(C2CCCCC2)c(=O)[nH]c1=O | 24% (active) |
| COC(=O)C1=C(c2ccccc2)C[C@@H]2CC[C@H]1N2C(=O)N1CCCCC1 | 32.5% (active) |
